Hit rate of the full screen: of about 74,000 compounds, about 1,100 (1.5%) were called active. A call without a number means that no potency is given here. About 5% were inconclusive and are not listed. This is one part of a sample in which actives are shown more often than they occur. Calls come from the whole dose curve; as a rule, active = well fitted inhibition curve with a large enough effect; inconclusive = small, poorly fitted or top-dose-only effect; inactive = no such curve, though single readings can be large or run the other way.
What follows are compounds tested against Polyunsaturated fatty acid lipoxygenase ALOX15 (Homo sapiens) (UniProt P16050) (assay: qHTS Assay for Inhibitors of 15-hLO (15-human lipoxygenase)). Conditions: purified 15hLO-1, xylenol orange hydroperoxide absorbance; series mostly up to 57.1 µM.
From the text: Assay Overview: NIH Molecular Libraries Screening Centers Network [MLSCN] NIH Chemical Genomics Center [NCGC] MLSCN Grant: MH081283-01A1 PI Name: Holman, T.R., University of California, Santa Cruz Human lipoxygenase 15hLO-1 is a member of the closely related lipoxygenase family of enzymes which catalyze the site-specific oxidation of arachidonic acid to various hormone precursor molecules and as such is a candidate for drug development in a variety of disease areas, such as cancer and inflammation. Inhibition of 15hLO-1 activity was screened by utilizing arachidonic acid as a substrate. The extent of hydroperoxide product formation was measured by a secondary chromogenic reaction in which xylenol orange (XO, Sigma-Aldrich, cat. number 39,818-7) reacts with the ferric ions produced from the reaction between the hydroperoxide and ferrous ions. The Fe(III)-XO complex is characterized with red-shifted absorbance at 560 nm. A purified preparation of human 15hLO-1 was supplied by Professor Ted Holman, University of California, Santa Cruz.
Assay Protocol: Buffer: 25 mM Hepes pH 7.5, 0.01% Triton X-100. Reagents/Controls: Buffer in columns 3 and 4 as negative control (no enzyme). Substrate solution: 50 uM arachidonic acid (Sigma-Aldrich, St. Louis, MO) final concentration dispensed throughout the plate. Enzyme: 40 nM 15hLO-1 final concentration in columns 1, 2, 5-48. Column 1 is neutral (100% activity). Column 2 contained pin-transferred titration of NDGA (nordihidroguaiaretic acid, Sigma-Aldrich, N 5023, top concentration 10 mM in DMSO, then 1:2 dilution in duplicate). (Dilution factor: 23 nL into 4 uL.) Chromogenic detection reagent (divalent iron/xylenol orange, Fe-XO): 200 uM xylenol orange plus 300 uM ferrous ammonium sulfate prepared freshly in 50 mM sulfuric acid. Assay Steps: Three uL of enzyme were dispensed to 1536-well Greiner black clear bottom plates. Compounds and controls (23 nL) were transferred via Kalypsys PinTool. The plates were incubated for 15 min at room temperature, and then 1 uL of substrate solution was added to start the reaction. After room temperature incubation for 6 minutes, 4 uL of Fe-XO solution was added to each well followed by a short spin (1000 rpm, 15 sec) and the plates were then incubated for 30 min. The absorbance at 405 and 573 nm were measured using ViewLux (Perkin-Elmer) High-throughput CCD imager and absorbance protocol settings. The 573-to-405 absorbance ratio was used to compute reaction progress.
Note: nearly all actives have a fitted effect of over 55% in size.
Potency is the fitted concentration of half-maximal effect.

Polyunsaturated fatty acid lipoxygenase ALOX15 (Homo sapiens), sequence (P16050 whole entry, looked up): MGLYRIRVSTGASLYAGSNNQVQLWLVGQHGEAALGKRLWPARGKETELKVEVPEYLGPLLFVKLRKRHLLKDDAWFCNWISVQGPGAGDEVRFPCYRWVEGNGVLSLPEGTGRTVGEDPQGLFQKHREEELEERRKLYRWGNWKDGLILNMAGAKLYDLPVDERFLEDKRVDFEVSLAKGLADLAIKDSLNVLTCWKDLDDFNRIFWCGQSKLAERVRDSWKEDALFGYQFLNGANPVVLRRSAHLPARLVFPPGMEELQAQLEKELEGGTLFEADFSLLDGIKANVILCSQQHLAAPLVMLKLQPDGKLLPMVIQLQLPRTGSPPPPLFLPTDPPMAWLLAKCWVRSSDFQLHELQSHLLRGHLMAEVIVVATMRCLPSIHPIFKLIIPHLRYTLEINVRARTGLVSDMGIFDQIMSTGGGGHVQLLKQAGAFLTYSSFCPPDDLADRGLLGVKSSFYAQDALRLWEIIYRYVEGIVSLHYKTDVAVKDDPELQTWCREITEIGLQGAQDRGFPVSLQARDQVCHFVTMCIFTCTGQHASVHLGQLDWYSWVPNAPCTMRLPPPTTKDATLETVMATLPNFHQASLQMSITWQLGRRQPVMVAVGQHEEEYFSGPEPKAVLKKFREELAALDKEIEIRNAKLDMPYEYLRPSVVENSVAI

Compound	Potency
COC(=O)N(c1ccc(OC)cc1)P1(=S)OCCC(C)O1 (stereo not given)	3.98 µM (active)
CC1=CC(=O)C2=C(C)C[C@H](O)[C@H]3[C@H](C)C(=O)O[C@@H]3C12 (stereo not given in full)	inactive
CNCC[C@H](Oc1ccc(C(F)(F)F)cc1)c1ccccc1	inactive
CCC(C)C(=O)O[C@@H]1C[C@@]2(C)C(c3ccoc3)OC(=O)CC23OC2(C)O[C@@]14[C@@]1(C)C(CC(=O)OC)C5(C)CC1(O)C(O)(C5OC(=O)C1(C)OC1C)C(OC(C)=O)[C@@]34O2 (stereo not given in full)	inactive
Clc1ccc(C(c2ccc(Cl)cc2)n2cc[n+](C[C@@H](OCc3ccc(Cl)cc3Cl)c3ccc(Cl)cc3Cl)c2)cc1	20 µM (active)
C[C@@]12CCC3C(CC[C@@H]4CC(O)CC[C@@]34C)C1CCC2O (stereo not given in full)	inactive
CNC(C)[C@@H](O)c1ccccc1 (stereo not given in full)	inactive
CC[C@@H]1CN2CC[C@@H]1C[C@H]2[C@H](O)c1ccnc2ccc(OC)cc12	inactive
COc1ccc2c3c1OC1CC(O)C=C[C@@]31CCN(C)C2 (stereo not given in full)	inactive
CC(=O)OC1C2CCC3C1(CC(O)[C@@]1(O)[C@@H](CC(O)C1(C)C)[C@]3(C)O)C[C@@]2(C)O (stereo not given in full)	inactive
N#Cc1c(Cl)c(Cl)c(Cl)c(C#N)c1Cl	inactive
CN1C2CC3CC1C(O3)C2O (stereo not given)	inactive
CCN1C[C@]2(COC)C(O)C[C@H](OC)[C@@]34C5C[C@]6(O)C(OC)C(O)[C@](OC(C)=O)(C5C6OC(=O)c5ccccc5)C(C(OC)C23)C14 (stereo not given in full)	inactive
CN(C)C1C(=O)C(C(N)=O)=C(O)[C@@]2(O)C(=O)C3=C(O)c4c(O)cccc4[C@@](C)(O)C3C[C@@H]12 (stereo not given in full)	inactive
CC(C)(Cc1c[nH]c2ccc(Cl)cc12)NCCOc1ccccc1OCC1CC1	12.6 µM (active)

Source: PubChem BioAssay AID887 (National Center for Advancing Translational Sciences (NCATS), 2007)
